Compound activity (PubChem)
MARV entry inh: qHTS for inhibitors of binding or entry into cells for Marburg Virus; Marburg virus pseudotyped entry inhibition, cell reporter; Potency, µM (highest dose often 37.8 µM), without a hit: at the highest dose activity change, negative = inhibition, actives largely listed as inhibitors; 300,000 tested, 1.8% active; AID 540276, 2011; calls by dose curve; tested in HEK293 cells; also: potency is read from the fitted curve at half-maximal effect
Pf growth 48h: Primary qHTS for delayed death inhibitors of the malarial parasite plastid, 48 hour incubation; P. falciparum luciferase growth in erythrocytes, 48 h; Potency, µM (highest dose often 28.7 µM), for inactives: at the top dose activity change, negative = inhibition, most hits filed as inhibitors; 310,000 tested, 5.9% active; also: potency is read from the fitted curve at half-maximal effect
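First compound was added to culture medium, then infected red cells at 0.1% parasitemia and 2% hematocrit (final). After incubation at 37 C under 5% CO2, luciferase detection reagent was dispensed and light output recorded.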
HCMV antiviral: qHTS Assay for inhibitors of the human cytomegalovirus (HCMV); activity change, negative = inhibition, % at 57.5 µM; 410,000 tested, 4.5% active; HFF cells, HCMV-luciferase reporter, 72 h; active compounds read low; in the data active = activity change below about -60%; inconclusive = no clear call, values can overlap the other calls; inactive = above about -39%
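Two-dose cell screen: HFF monolayers treated with compounds and infected with luciferase-expressing HCMV at 1 PFU/cell, 72 h at 37C, then lysed for luciferase measurement.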
LASV entry inh: qHTS for Inhibitors of binding or entry into cells for Lassa Virus; Lassa virus pseudotype entry inhibition, cell reporter; Potency, µM (series often up to 37.9 µM), without a hit: top-dose activity change, negative = inhibition, most hits filed as inhibitors; 300,000 tested, 1.2% active; AID 540256, 2011; calls by dose curve; tested in HEK293 cells; also: potency is read from the fitted curve at half-maximal effect; nearly all actives have a fitted effect of over 50% in size
HCV inh: qHTS Assay for Inhibitors of Hepatitis C Virus (HCV); Potency, µM (titrated, usually from 41.8 µM), without a hit: at the highest dose activity change, negative = inhibition, actives largely listed as inhibitors; Huh7.5.1 HCVcc-Cre infection, luciferase reporter, 44 h; 340,000 tested, 3.4% active; AID 651820, 2012; also: potency is read from the fitted curve at half-maximal effect
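Infectious HCVcc-Cre (~0.5 moi) was added to cells just after compound, with cells seeded 4 h earlier at 1,000 per well. Luciferase activity after 44 h culture reported infection; substrate was incubated 15 min at room temperature before reading.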
Pf growth 96h: Primary qHTS for delayed death inhibitors of the malarial parasite plastid, 96 hour incubation; P. falciparum luciferase reporter growth, 96 h; Potency, µM (series often up to 28.7 µM), for the others: top-dose activity change, negative = inhibition, most hits filed as inhibitors; 320,000 tested, 6.9% active; AID 504834, 2011; also: potency is read from the fitted curve at half-maximal effect
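P. falciparum expressing integrated firefly luciferase grown in erythrocytes (2% hematocrit, 0.05% parasitemia final) with compounds for 96 hours at 37 C, 5% CO2. Growth inhibition read as loss of luminescence after adding luciferase detection reagent.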
Numbers without * were called inactive; i = inactive; ? = inconclusive; · = no result shown; [ ] = dose if it differs, or a comment. The list is not random: actives were taken first. Their share in the collection is about 14%. Unless noted, calls follow the shape of the dose curve; as a rule, active = well fitted inhibition curve with a large enough effect; inconclusive = small, poorly fitted or top-dose-only effect, or another doubt; inactive = no such curve, though single readings can be large or run the other way. % is scaled to controls: 0 for no effect and ±100 for the full control effect.

SMILES	MARV entry inh	Pf growth 48h	HCMV antiviral	LASV entry inh	HCV inh	Pf growth 96h
CC(=O)Nc1cccc(NC(=O)c2cc(-c3cccnc3)nc3ccc(Cl)cc23)c1	?	?	2	?	?	15%
CCCOc1ccccc1C(=O)N1CCC(c2nc3ccccc3s2)CC1	-22%[46.1 µM]	·	-36	-27%[46.1 µM]	·	·
Cc1ccccc1OCC(=O)N/N=C/c1cccc(Oc2ccc([N+](=O)[O-])cc2[N+](=O)[O-])c1	?	-22%	?	?	11µM*	1.3µM*
COC(=O)c1ccc(N2CCN(CC(=O)c3ccc(C)cc3)CC2)c([N+](=O)[O-])c1	·	·	3	·	?	·
COc1ccc(-c2cc3cc(OC)c(OC)cc3c(C)n2)cc1C	·	?	-14	·	-26%	10µM*
CC(C)Cc1nc2oc3c(NCC4CCCO4)ncnc3c2c2c1CCC2 (stereo not drawn)	?	?	-13	-24%	14µM*	4.7µM*
CC(C)(C)C(=O)Nc1nc2c(c(=O)[nH]1)CCCC2	0%[46.1 µM]	9.3µM*	-36	11%[46.1 µM]	-9%	28%
COc1ccc(-c2csc(NC(=O)c3ccccc3F)n2)cc1	·	-9%	-38	·	5%	?
CC(=O)Nc1ccc(NC(=O)C(Cc2ccccc2)N2Cc3ccccc3C2=O)cc1 (stereo not drawn)	·	·	-26	-20%[46.1 µM]	·	·
C[C@@H]1CN([C@H](C)CO)C(=O)CCCn2nncc2CO[C@H]1CN(C)C(=O)c1ccc2ccn(C)c2c1	·	·	-3	·	·	·
Cc1cc(O)cc(O)c1C(=O)Cc1ccccc1	?	15%	-71*	?	9%	28%
N#C/C(=C\c1ccc(Cl)cc1)c1nc2ccccc2[nH]1	·	·	-3	18%[46.1 µM]	·	·
Fc1ccc(Nc2nc(-c3ccncc3)cs2)cc1	-61%	46%	71	12%	?	26%
Cc1ccnc(NC(=O)c2cccc(S(=O)(=O)N3CCN(c4ccc(F)cc4)CC3)c2)c1	?	?	-24	1%[46.1 µM]	10µM*	?
COc1cc(OC)cc(C(=O)NNC(=O)CCNS(=O)(=O)c2ccc(C)c(C)c2)c1	-9%	14%	-4	1%	-2%	0%
COCCNc1sc(S(=O)(=O)c2ccc(C)cc2)nc1S(=O)(=O)c1ccc(C)cc1	-26%[46.1 µM]	·	0	?	·	·
COC(=O)c1c(NC(=O)CSc2nc3ccccc3c(=O)n2-c2ccccc2)sc(C)c1C	-1%	?	28	9%	?	9.3µM*
COC(=O)c1c(C(=O)OC)c(-c2ccc(C(C)(C)C)cc2)n2c1CS(=O)C2 (stereo not drawn)	-6%[46.1 µM]	10µM*	?	-8%[46.1 µM]	1%	?
COc1ccc(N2CCN(c3oc(COc4ccccc4)nc3C#N)CC2)cc1	-9%	13µM*	-18	?	-19%	55%
CCN(CC)CCOc1c(Br)ccc2c1sc1nc3n(c(=O)c12)CCC3	?	?	-19	4%	?	13µM*
COC(=O)[C@]12CCCCC=C1N(Cc1ccc(Cl)cc1Cl)C(=O)[C@H](CC(=O)NCc1ccccc1)C2	·	·	6	·	·	·
COc1ccc(C/C(N)=N/OC(=O)c2cccs2)cc1	·	46%	41	·	16%	3%
CCN(CC)S(=O)(=O)c1cc(NC(=O)Cn2cnc3ccccc3c2=O)ccc1C	-29%	-19%	-38	4%	11µM*	·
COc1ccc(C(O)(C(C)C)C(CN2CCOCC2)c2ccc(Cl)cc2)cc1 (stereo not drawn)	·	8.3µM*	?	·	?	0%
COc1ccc(-c2sc(NC(=O)c3ccc(C)cc3)nc2-c2ccc([N+](=O)[O-])cc2)cc1	?	4%	6	2%	0%	0%
SMILES	MARV entry inh	Pf growth 48h	HCMV antiviral	LASV entry inh	HCV inh	Pf growth 96h
COC(=O)CNC(=O)c1cc(-c2ccncc2)nc2ccc(C)cc12	·	11%	4	·	6%	-28%
Cc1ccccc1-c1nnc(SCC(=O)N2CCCCC2)o1	?	·	51	-22%[46.1 µM]	·	·
COc1ccc(CC(=O)O/N=C(\N)c2ccccn2)cc1OC	?	22%	20	?	10%	-30%
CC(=O)N(c1ccc(Cl)cc1)c1nc(C)cc(C)c1C#N	2%[46.1 µM]	-3%	17	-3%	26%	7.4µM*
CCOC(=O)c1ccc(CN(Cc2ccc(Cl)cc2Cl)S(=O)(=O)c2cccc(Cl)c2)cc1	·	·	-18	-4%[46.1 µM]	·	·
COc1ccccc1Cn1nnc2c(=O)[nH]c(C3CCN(C(=O)c4ccc(C)cc4)CC3)nc21	-10%	?	-18	-30%	-11%	38%
CCCCn1c(N)c(N(CC(C)C)C(=O)CSCC(=O)Nc2cccc(C)c2)c(=O)[nH]c1=O	2%	12µM*	-10	0%[46.1 µM]	-19%	?
Cc1ccc(C)c(N2CCN(c3nc4ccccc4n4c(C)nnc34)CC2)c1	·	·	2	11%[46.1 µM]	·	·
O=C(NC(=S)NNC(=O)c1ccccc1O)c1ccc([N+](=O)[O-])cc1	·	·	-70*	·	?	16%
COc1ccc(C(=O)N2CCN(C3CCC(c4ccccc4)CC3)CC2)cc1OC (stereo not drawn)	?	?	18	?	?	9.3µM*
CNCCCc1ccccc1	?	14%	24	-40%	6%	162%
COc1cc2c(cc1OC)C(COc1ccc(C(C)C)cc1)N(C(=O)c1ccc(S(=O)(=O)N3CCCC3)cc1)CC2 (stereo not drawn)	·	·	-2	-22%[46.1 µM]	·	·
Cc1c(CCNS(=O)(=O)c2ccccc2)sc2nc(-c3ccc(Cl)cc3)nn12	·	·	-75*	?	·	·
Cc1cccc(Cn2c(=O)n(Cc3ccc4c(c3)OCO4)c(=O)c3oc4ccccc4c32)c1	·	·	5	-1%[46.1 µM]	·	·
NCCCC[C@@H](C(=O)NCCCCCCCCCCC(=O)N1CCNCC1)n1cc(CCCC(=O)O)nn1	·	-7%	·	·	12%	61%
COc1cccc(-c2cc3c(Nc4cccc(F)c4)nccc3[nH]2)c1	·	·	23	·	·	·
CCOC(=O)N1CCN(C(c2ccnc3ccccc23)c2nnnn2-c2ccc3c(c2)OCCO3)CC1 (stereo not drawn)	·	·	-15	·	·	·
C=C[C@H]1CN2CC[C@H]1C[C@H]2[C@H](O)c1ccnc2ccccc12	·	0.15µM*	-33	·	-29%	?
CCOC(=O)N1CCN(S(=O)(=O)N2CCCC(C(=O)NCc3ccccc3Cl)C2)CC1 (stereo not drawn)	·	6%	19	·	-6%	12µM*
O=C(Nc1nc(-c2ccccc2)cs1)c1ccccc1F	?	52%	28	4%[46.1 µM]	-4%	13µM*
CC1=C(C(=O)N2CCCCCC2)CC(CC(=O)NCCN2CCOCC2)C(=O)N1Cc1ccc(F)cc1 (stereo not drawn)	·	·	-18	·	·	·
Clc1ccc2c(-c3ccccc3)nc(-c3cccs3)nc2c1	·	·	-7	·	·	·
CCN1CCN(CCCNC(=O)c2ccc3c(c2)N(Cc2ccc(C)cc2)CCS3)CC1	·	17µM*	·	·	11µM*	?
CCn1c(SCC(=O)c2ccccc2)nc2sc3c(c2c1=O)CCN(C)C3	?	?	-34	-3%	?	2.9µM*
